Screening data from PubChem.
Cruzain Triton = inhibitors of Trypanosoma cruzi cruzain with detergent; AID 1478; purified cruzain, Z-FR-AMC fluorescence, 0.01% Triton; Potency, µM, inactives show max response, negative = inhibition, hits mostly inhibitors; actives 0.43% (n = 200,000); P25779;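 further: plate controls were neutral wells for no effect and buffer without enzyme for full effect; nearly all actives have a fitted effect of over 40% in size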
Target sequence (P25779 123-467 limits assumed): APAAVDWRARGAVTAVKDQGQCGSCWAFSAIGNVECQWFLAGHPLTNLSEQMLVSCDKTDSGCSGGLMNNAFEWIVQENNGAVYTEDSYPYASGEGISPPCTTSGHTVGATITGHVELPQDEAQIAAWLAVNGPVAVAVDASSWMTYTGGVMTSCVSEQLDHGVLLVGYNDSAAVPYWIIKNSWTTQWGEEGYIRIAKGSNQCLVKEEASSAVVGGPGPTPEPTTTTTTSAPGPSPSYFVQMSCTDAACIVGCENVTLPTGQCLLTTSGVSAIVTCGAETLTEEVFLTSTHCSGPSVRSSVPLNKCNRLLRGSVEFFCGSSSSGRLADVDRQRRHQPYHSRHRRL
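Purified cruzain (1.5 nM final) was preincubated with compounds for 15 min at room temperature in 100 mM sodium acetate pH 5.5, 5 mM DTT, 0.01% Triton X-100. Reaction started with 2 uM Z-FR-AMC; AMC fluorescence change over 60 s gave activity.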
NS1 inh = inhibitors of influenza NS1 protein function; Potency, µM (highest dose often 46.1 µM), for inactives: at the highest dose activity, positive = more growth; actives 0.4% (n = 270,000); calls by dose curve; further: actives are rising curves; nearly all actives have a fitted effect of over 50% in size
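Growth recovery, yeast-based: influenza A NS1 expressed in S. cerevisiae causes slow growth, and suppressors are detected by OD600. The parent strain without NS1 is used as positive control.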
Cruzain inh noDet = blocks cruzain activity in detergent-free assay; purified cruzain, Z-FR-AMC fluorescence, no detergent; Potency, µM, for inactives: max response, negative = inhibition, usual class: inhibitors; actives 2.3% (n = 200,000); AID 1476;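 further: plate controls were enzyme without inhibitor for no effect and buffer without enzyme for full effect; nearly all actives have a fitted effect of over 40% in size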
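Detergent-free condition (0.00005% Triton X-100) in acetate buffer pH 5.5 with DTT. 1.5 nM enzyme and compound were pre-mixed 15 min, then 2 uM Z-FR-AMC substrate added; reaction progress from fluorescence change between first and third reads (60 s).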
Active calls of the source: *; ? = inconclusive; / = no result shown; ! = not active in a repeat; [ ] = remark or other dose. This is one part of a sample in which hits are shown more often than they occur. Unless noted, the call rests on the fitted dose curve; in most records, active means well fitted curve in the direction sought with a large enough effect; inconclusive means small, poorly fitted or top-dose-only effect, or another doubt; inactive means no such curve, though single readings can be large; an effect the other way counts as inactive or inconclusive. Potency means the concentration at half of the fitted maximal effect.

SMILES	Cruzain Triton	NS1 inh	Cruzain inh noDet
Cc1ccc(N(CC(=O)N/N=C/c2ccc(OC3CSC3)cc2)S(=O)(=O)c2ccccc2)cc1	-0.8%	13.1%	?
Cc1nc(NCc2ccccc2)c2nc(-c3ccccc3)n(CCN3CCCC3)c2n1	2.2%	/	-5.2%
Cc1oc2ncn(CC(C)C)c(=O)c2c1C(=O)Nc1cc(F)ccc1F	-0.6%	/	-19.4%
COc1ccc2c(c1)O[C@@H](c1cccc(C(F)(F)F)c1)[C@H](OC(=O)N[C@H](C)C1CCCCC1)C2=O	-1.4%	/	-0.9%
CC(=O)N1c2ccccc2C(=O)C1N1CCN(c2cc(Cl)ccc2C)CC1 (stereo not given)	-0.6%	/	-19.6%
COc1ccc(CNc2ncnc3c2[nH]c2ccccc23)cc1	/	-45.1%	/
O=C(Cc1cn2ccsc2n1)Nc1cccc2cnccc12	?	-10.6%	12.6µM*
Cc1ccc(C)c(CN2C(=O)c3ccccc3S(=O)(=O)c3ccc(C(=O)N4CCc5ccccc54)cc32)c1	-0.5%	/	31.6µM*
CO[C@@H]1/C=C\O[C@]2(C)Oc3c(C)c(O)c4c(O)c(c(CN5CCN(C)CC5)c(O)c4c3C2=O)NC(=O)/C(C)=C\C=C[C@@H](C)[C@@H](O)[C@H](C)[C@@H](O)C(C)[C@H](OC(C)=O)[C@@H]1C (stereo not given in full)	-14.5%	-19.1%	?
Cc1c(NC(=O)c2ccc(-c3cccc([N+](=O)[O-])c3)o2)cccc1-c1nc2cc(Cl)ccc2o1	-6.4%	/	3.16µM*
Oc1cccc(NC(=S)Nc2ccc(SC(F)F)cc2)c1	-5.4%	-32.3%	-2.1%
COC(=O)N1C(c2ccccc2)=Cc2ccccc2C1C1(C(=O)OC)CCCC1=O (stereo not given)	1.8%	/	-1.7%
CCC(=O)Nc1ccc(Nc2ccccc2)cc1	0.1%	-12.6%	-9.8%
COc1ccccc1C(=O)Nc1ccccc1SCc1cc(=O)c2ccccc2[nH]1	2.7%	/	-11.6%
CCN1C(=O)[C@H]2[C@@H](c3ccc(C)cc3)N3C(=O)N(c4cccc(C)c4)C(=O)[C@@]3(Cc3ccccc3)[C@H]2C1=O	/	-21.8%	/
COCCn1c(=O)c(-c2cccs2)nc2cnc(N(C)C)nc21	0.5%	/	-4.8%
NC(=O)CSc1nnc(COc2cccc3ccccc23)o1	/	-6.8%	/
Cc1ccc(S(=O)(=O)C(CNC(=O)COc2ccccc2)c2ccco2)cc1 (stereo not given)	-2.9%	/	-5.0%
N#Cc1c(N)sc(=S)c2c1CCN(Cc1ccccc1)C2	28.2µM*	-13.0%	12.6µM*
CCN(CC)CCn1c(-c2ccccc2)nc2c(NC3CCCCC3)nc(C)nc21	-0.5%	/	-10.3%
CCOC(=O)N1CCc2c(sc3c2c(=O)n(Cc2ccccc2)c(=O)n3CC(=O)Nc2cccc(CC)c2)C1	-0.8%	/	-17.4%
c1ccc(Cc2nnc3sc(Nc4ccccc4)nn23)cc1	1.2%	6.8%[9.22 µM]	25.1µM*
Cc1ccccc1-n1c(=O)c2c3c(sc2n2cnnc12)CCCC3	-2.3%	/	-3.3%
O=S(=O)(c1ccccc1)N1CCC2(CCN(c3cccc(-c4ccccc4)c3)CC2)CC1	6.8%	/	14.9%
CCOc1ccc(CCNCc2c(C(=O)O)n(Cc3ccc(C)cc3)c3cc(OC)ccc23)cc1	-10.9%	/	11.7%
SMILES	Cruzain Triton	NS1 inh	Cruzain inh noDet
NCCC[C@@H](CC(=O)N[C@@H]1CCNC[C@H]1C(=O)N[C@H](CC(=O)N[C@@H](CCC(=O)O)CC(=O)O)Cc1ccccc1)NC(=O)C[C@H](CO)NC(=O)[C@@H]1CCCC[C@H]1N	1.8%	/	-0.6%
Cc1cn(C)c(CC(=O)Nc2cccc(Cl)c2C)c1C(=O)O	0.3%	/	-5.9%
COCCn1nnnc1CN(Cc1ccco1)Cc1cc2cc3c(cc2[nH]c1=O)OCO3	-3.9%	-2.5%	6.7%
COc1cccc(Cn2c(=O)c(-c3cccs3)nc3cnc(N(C)C)nc32)c1	-0.2%	/	0.9%
Cc1cc(N)ccc1N1CCCC1	?	5.5%	15.8µM*
Cc1cc(C(=O)Nc2nc(C)c(C(=O)N(C)C)s2)ccc1[N+](=O)[O-]	-4.4%	-1.1%	-4.5%
COc1ccc(S(=O)(=O)Nc2nc3ccccc3nc2Nc2ccc3c(c2)OCO3)cc1	-4.8%	-0.7%	?
COc1ccc(C2=C(C)C(=O)N(Cc3ccc(C(=O)NCc4cccc(C)c4)cc3)S2(=O)=O)cc1	-18.6%	/	25.1µM*
Cc1ccc(C(=O)O/N=C/c2c(C)nn(C)c2Cl)cc1	/	-5.9%	/
Brc1ccc(-c2nn3c(Cc4ccccc4)nnc3s2)o1	0.1%	-14.0%	2.3%
COc1ccc(NC(=O)c2nn(C)c3c2CS(=O)(=O)c2ccccc2-3)cc1Cl	-0.8%	/	5.5%
Cc1cc(Nc2cccc(C(F)(F)F)c2)n2nc(C)nc2n1	-0.9%	5.4%	-4.1%
Cc1ccc(C)c(CN2C(=O)c3ccccc3S(=O)(=O)c3ccc(C(=O)N4CCN(C)CC4)cc32)c1	1.3%	10.8%	0.5%
CCc1c(C)sc2c1CCN(C(=O)Nc1cc(Cl)c(OC)cc1OC)C2c1ccccc1 (stereo not given)	-0.6%	/	6.31µM*
O=C(Oc1ccc(N(Cc2cccs2)C2=NS(=O)(=O)c3ccccc32)cc1)c1ccco1	-9.3%	-35.8%	-28.6%
Cc1ccc(-c2nnc(Nc3cccc(Cl)c3)c3ccccc23)cc1S(=O)(=O)N1CCCCC1	-2.3%	/	7.94µM*
CCCCn1c(S(=O)(=O)O)nc2ccccc21	0.3%	1.2%	-5.5%
CCCCOC(=O)c1ccc(NC(=O)CSc2nc3c(c(=O)[nH]2)CCCC3)cc1	-8.7%	/	-6.7%
Nc1nc(NCc2ccccc2)nc(Nc2cccc(F)c2)c1[N+](=O)[O-]	5.8%	3.2%	31.6µM*
Cc1nc(NC2=NCN(CCCN3CCOCC3)CN2)nc2c(C)cccc12	?	4.3%	25.1µM*
O=C(CCN1CCc2ccccc21)c1ccc2c(c1)OCCO2	-1.9%	17.3%	7.94µM*
COc1cccc(OC)c1C(=O)NC(=S)Nc1ccc2c(c1)Cc1ccccc1-2	-23.6%	1.3%	15.8µM*
Cc1cc(C(=O)COC(=O)CC2Sc3ccccc3NC2=O)c(C)n1-c1ccc2c(c1)OCO2 (stereo not given)	-1.2%	?	25.1µM*
COC(=O)c1ccc(NC(=O)c2nn(C)c3c2CS(=O)(=O)c2ccccc2-3)cc1	-5.3%	/	6.4%
CC(=O)C(N=Nc1ccccc1)(Sc1nnc(-c2ccccc2)n1-c1ccccc1)C(C)=O	1.1%	-7.6%	-24.8%
SMILES	Cruzain Triton	NS1 inh	Cruzain inh noDet
CCOCCCn1c(=N)c(C(=O)NCc2cccnc2)cc2c(=O)n3cc(C)ccc3nc21	-5.5%	/	1.3%
COCCCNc1oc(/C=C/c2cc(OC)c(OC)c(OC)c2)nc1C#N	25.1µM*	/	20µM*
COc1ccc(OC)c(-c2csc(NC(=O)C3c4ccccc4Oc4ccccc43)n2)c1	0.7%	18.0%	20µM*
COc1ccc2c(c1)O[C@@H](c1cccc(C(F)(F)F)c1)[C@H](OC(=O)NCc1ccc3c(c1)OCO3)C2=O	-2.2%	/	-1.6%
OC[C@@H]1[C@@H](c2ccccc2)C(c2cccc(Cl)c2)=NN1c1ccccc1	1.6%	/	25.1µM*
Cc1ccc(Nc2c(-c3ccc(N4CCOCC4)cc3)nc3c(C)cccn23)cc1	-2.7%	/	-0.4%
CCCc1cc(=O)oc2c(CN3CCCC3)c(O)ccc12	25.1µM*	-4.6%	?
CCc1ccc(-n2c(=O)c3cccnc3n2CC(=O)Nc2cc(OC)ccc2OC)cc1	3.1%	/	-0.5%
